From PubChem BioAssay (NCATS)
Results filed as inconclusive are left out. A call without a number means that no potency is given here. A number with no mark means an inactive call. Activity calls are given as the source filed them. Calls follow the shape of the dose curve; as a rule, active = well fitted inhibition curve with a large enough effect; inconclusive = small, poorly fitted or top-dose-only effect; inactive = no such curve, though single readings can be large or run the other way. *1 amine or outer side, *2 acyl side, *3 side chain or, on linkers, in order; H or OH if unused. Where a SMILES comes first, the peptide text is derived from it. [ ]: non-standard residue; d: D form. X13 = O=C(C(CC(O)CO)O[*:1])[*:2]; NMeV = CN[CH](C(=O)O)C(C)C; NMeA = CN[CH](C)C(=O)O; βAla = NCCC(=O)O

Assays:
[1] = tested on: Zika virus NS2B-NS3 protease (unlinked complex); test: Primary screen GU Rhodamine qHTS for Zika virus inhibitors: Unlinked NS2B-NS3 protease assay (AID 1347159); also: nearly all actives have a fitted effect of over 60% in size; also: potency is read from the fitted curve at half-maximal effect
How it was run: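 A qHTS format was used, with compound concentrations ranging up to 114 microM. Each compound was preincubated with 25 nM NS2B-NS3 protease, and the substrate was then added at 1.5 microM. Curves were fitted with a 4-parameter Hill model.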

[2] = tested on: Zika virus NS2B-NS3 protease (linked construct); test: Primary screen NINDS Rhodamine qHTS for Zika virus inhibitors (AID 1347160); also: nearly all actives have a fitted effect of over 55% in size
How it was run: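 Kinetic fluorescence (Ex 480 nm, Em 540 nm) over 15 min with 1.5 microM Rhodamine110 peptide and 25 nM linked protease.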

On1ncc(C2CCNCC2)c1-c1cccc(-c2ccccc2)c1
Potency [1]: inactive | Potency [2]: inactive

CCNC(=O)OC1CCN(c2nncc3cc(OC)c(OC)cc23)CC1
Potency [1]: inactive | Potency [2]: inactive

CC1CC(=O)C2C(O)(C1)CC(O)C13OC1c1c(O)cccc1C(=O)C23O (configuration not stated)
Potency [1]: inactive | Potency [2]: inactive

CC(C)N(CCCNC(=O)Nc1ccc(C(C)(C)C)cc1)C[C@H]1O[C@@H](n2ccc3c(N)ncnc32)[C@H](O)[C@@H]1O
Potency [1]: inactive | Potency [2]: inactive

CN1CCCC1Cc1c[nH]c2ccc(CCS(=O)(=O)c3ccccc3)cc12 (configuration not stated)
Potency [1]: inactive | Potency [2]: inactive

CNc1nc(Cc2ccccc2)nc2c1CCNC[C@@H]2C
Potency [1]: inactive | Potency [2]: inactive

Cc1ccccc1-c1cc(N2CCN(C)CC2)ncc1N(C)C(=O)C(C)(C)c1cc(C(F)(F)F)cc(C(F)(F)F)c1
Potency [1]: inactive | Potency [2]: inactive

CC(C)=CC1C[C@](C)(O)[C@@H]2[C@H]3CCC4[C@@]5(C)CC[C@H](O[C@@H]6OC[C@H](O)[C@H](O[C@@H]7O[C@H](CO[C@@H]8O[C@H](CO)[C@@H](O)[C@H](O)[C@H]8O)[C@@H](O)[C@H](O)[C@H]7O)[C@H]6O[C@@H]6O[C@@H](C)[C@H](O)[C@@H](O)[C@H]6O)C(C)(C)[C@@H]5CC[C@@]4(C)[C@@]34CO[C@@]2(C4)O1 (some centres not stated)
Potency [1]: inactive | Potency [2]: inactive

O=C(Cc1ccc(Cl)cc1)Nc1cnccc1C(=O)O
Potency [1]: inactive | Potency [2]: inactive

C[C@@H]1[C@H](O)[C@@H]2OC(=O)C3=C2[C@H](CCC3)[C@@]12C[C@@H](c1ccoc1)OC2=O
Potency [1]: inactive | Potency [2]: inactive

CC(=O)OC1CC2(C)C(CCC(C)C23Cc2c(O)cc4c(c2O3)CNC4=O)C(C)(C)C1O (configuration not stated)
Potency [1]: inactive | Potency [2]: inactive

Cc1ccc(-c2c(-c3nn(C)c4ncnc(N5CCC(N6CCCCC6)C5)c34)cnn2C)cc1 (configuration not stated)
Potency [1]: inactive | Potency [2]: inactive

COC(=O)C(CC1(O)c2ccccc2N2C(=O)C(C)(C)N(O)C21)n1cnc2ccccc2c1=O (configuration not stated)
Potency [1]: inactive | Potency [2]: inactive

Cc1ccc(C)c(S(=O)(=O)n2cnc3ccccc32)c1
Potency [1]: inactive | Potency [2]: inactive

CCC1(O)CC2c3cc(OC)c(OC)cc3CCN2CC1CC(C)C (configuration not stated)
Potency [1]: inactive | Potency [2]: inactive

C=CCC1=C[C@]2(OC)[C@H](C)[C@@H](c3ccc(OC)c(OC)c3)O[C@]2(OC)CC1=O
Potency [1]: inactive | Potency [2]: inactive

COc1cccc(OC)c1-c1ccc(C[C@H](NC(=O)c2c(Cl)cccc2Cl)C(=O)O)cc1
Potency [1]: inactive | Potency [2]: inactive

CC1(C(=O)O)CCCC2(C)C3CCC4CC3(CCC12)CC4C(=O)O (configuration not stated)
Potency [1]: inactive | Potency [2]: inactive

CCCC1=CC2=C(CO1)C(=O)C(C)(O)C(OC(=O)c1c(C)cc(OC)cc1O)C2 (configuration not stated)
Potency [1]: inactive | Potency [2]: inactive

C=C1CC23CC1CCC2C12OC(=O)C(C)(C(O)CC1O)C2C3C(=O)O (configuration not stated)
Potency [1]: inactive | Potency [2]: inactive

CCCCOc1nc(N)c2c(n1)N(Cc1cccc(CN3CCCC3)c1)CC(=O)N2
Potency [1]: inactive | Potency [2]: inactive

CC(=O)OCC1OC(OC2COC(OC3COC(OC4C(OC5C(CO)OC(OC6CCC7(C)C(CCC8(C)C7CC=C7C9CC(C)(C)CCC9(C(=O)OC9OC(CO)C(O)C(O)C9OC9OCC(OC%10OCC(O)(CO)C%10O)C(O)C9O)C(O)CC78C)C6(C)C)C(O)C5O)OCC(O)C4O)C(O)C3O)C(O)C2O)C(OC(=O)/C=C/c2ccccc2)C(O)C1OC(C)=O (configuration not stated)
activity change, negative = inhibition [1]: 8.67% [at 19.1 µM] | Potency [2]: inactive

CCN1CCN(C(=O)N[C@@H](C(=O)N[C@@H]2C(=O)N3[C@@H]2SC(C)(C)[C@@H]3C(=O)O)c2ccccc2)C(=O)C1=O
Potency [1]: inactive | Potency [2]: inactive

C[C@H]1[C@@H](O)[C@H](O)C2[C@]3(C)C([C@@H](O)[C@H]4OC(=O)[C@@H]1[C@@]24C)[C@](C)(O)C=C[C@H]3O[C@@H]1O[C@H](CO)[C@@H](O)[C@H](O)[C@H]1O (some centres not stated)
Potency [1]: inactive | Potency [2]: inactive

COC(=O)C1=CO[C@@H](O[C@@H]2O[C@H](CO)[C@@H](O)[C@H](O)[C@H]2O)[C@@H]2[C@@H](C(=O)O)CC[C@H]12
Potency [1]: inactive | Potency [2]: inactive

C=C1CCC2C(C)(C(=O)OC)CCCC2(C)C1CCC1=CCOC1=O (configuration not stated)
Potency [1]: inactive | Potency [2]: inactive

CC(=O)c1[nH]cc(CCC(=O)O)c1CC(=O)O
Potency [1]: inactive | Potency [2]: inactive

CC1(C)CCCC2(C)c3c4c(c(=O)oc(=O)c3=CCC12)=CCC1C(C)(C)CCCC41C (configuration not stated)
Potency [1]: inactive | Potency [2]: inactive

CC(C)CC[C@@H](O)[C@](C)(O)[C@H]1CC[C@@]2(O)C3=CC(=O)[C@@H]4C[C@@H](O)[C@@H](O)C[C@]4(C)[C@H]3CC[C@]12C
Potency [1]: inactive | Potency [2]: inactive

COC(=O)[C@H](Cc1ccc([N+](=O)[O-])cc1)NC(=O)c1cccc2ccccc12
Potency [1]: inactive | Potency [2]: inactive

COC(=O)C1C(c2ccc(O)cc2)C(C(=O)O)C1c1ccc(O)cc1 (configuration not stated)
Potency [1]: inactive | Potency [2]: inactive

Cc1ccc(COC(=O)N2CC[C@@H](CNc3ncccn3)[C@@H](F)C2)cc1
Potency [1]: inactive | Potency [2]: inactive

O=C(O)[C@H]1Cc2ccccc2CN1
activity change, negative = inhibition [1]: -0.45% [at 11.5 µM] | activity change, negative = inhibition [2]: 20.2% [at 4.91 µM]

CC1(C)CC[C@]2(C(=O)O[C@@H]3O[C@H](CO)[C@@H](O)[C@H](O)[C@H]3O)CC[C@]3(C)C(=CCC4[C@@]5(C)CC[C@H](O[C@@H]6O[C@H](C(=O)O)[C@@H](O[C@@H]7O[C@H](CO)[C@@H](O)[C@H](O)[C@H]7O)[C@H](O)[C@H]6O[C@@H]6O[C@H](CO)[C@@H](O)[C@H](O)[C@H]6O)C(C)(C)C5CC[C@]43C)C2C1 (some centres not stated)
Potency [1]: inactive | Potency [2]: inactive

COc1cc2c(cc1O)C(c1ccc(O)cc1)C(C)C(C)C2 (configuration not stated)
Potency [1]: 39.8 µM (active) | Potency [2]: inactive

COc1c2c(c(C)c3c1C(=O)OC3)OC1(C)CC(O)C34OC(OC)(CC(O)C3(C)C1C2)OC4(C)C (configuration not stated)
Potency [1]: inactive | Potency [2]: inactive

COc1cc(O)cc(C)c1C(=O)O[C@H]1[C@@H](O)[C@@H](n2ccc(=O)[nH]c2=O)O[C@@H]1CO
Potency [1]: inactive | Potency [2]: inactive

CC(=O)OC[C@]12[C@H](OC(C)=O)[C@H](OC(=O)c3ccccc3)[C@@H]3[C@@H](OC(C)=O)[C@]1(OC3(C)C)[C@H](C)C[C@H](OC(=O)c1ccccc1)[C@@H]2OC(=O)c1ccccc1
Potency [1]: inactive | Potency [2]: inactive

COc1ccc(C2OCC3C(c4cc(OC)c5c(c4)OCO5)OCC23)cc1OC (configuration not stated)
Potency [1]: inactive | Potency [2]: inactive

C=C(CCO)C(=O)OCC1OCC(OC(=O)C(=C)CCO[C@@H]2O[C@H](CO)[C@@H](O)[C@H](O)[C@H]2O)C(O)C1O (some centres not stated)
Potency [1]: inactive | Potency [2]: inactive

C=CC(C)(O)CC/C=C(\C)C(=O)O[C@@H]1[C@@H](O)[C@H](OC(C)(C=C)CC/C=C(\C)C(=O)O[C@@H]2O[C@H](CO)[C@@H](O)[C@H](O)[C@H]2O)O[C@H](CO)[C@H]1OC(=O)/C(C)=C/CCC(C)(O)C=C (some centres not stated)
Potency [1]: inactive | Potency [2]: inactive

C=CC(C)(O)C1CC2C3(C)CCCC(C)(C)C3C(O)C(O)C2(C)O1 (configuration not stated)
Potency [1]: inactive | Potency [2]: inactive

O=C(O)Cc1cn([C@@H]2O[C@H](CO)[C@@H](O)[C@H](O)[C@H]2O[C@@H]2O[C@H](CO)[C@@H](O)[C@H](O)[C@H]2O)c2ccccc12
Potency [1]: inactive | Potency [2]: inactive

COC(=O)C1=CO[C@@H](O[C@@H]2O[C@H](CO)[C@@H](O)[C@H](O)[C@H]2O)[C@@H]2C(C)CC(=O)[C@]12O (some centres not stated)
Potency [1]: inactive | Potency [2]: inactive

CC1(C)C2CCC1(C)C(OC(=O)C(O)(CC(=O)O)CC(=O)O)C2 (configuration not stated)
Potency [1]: inactive | Potency [2]: inactive

C=C1C(OC(C)=O)CCC2(C)CCC(C(C)(C)O)CC12 (configuration not stated)
Potency [1]: inactive | Potency [2]: inactive

C=C1CC[C@@]2(OC1)O[C@H]1CC3C4CC=C5C[C@@H](O[C@@H]6O[C@@H](C)[C@H](O)[C@@H](O)[C@H]6O)C[C@@H](O[C@@H]6O[C@H](C)[C@H](O)[C@H](O)[C@H]6O[C@@H]6O[C@@H](C)[C@H](O)[C@@H](O)[C@H]6O)[C@]5(C)C4CC[C@]3(C)[C@H]1[C@@H]2C (some centres not stated)
Potency [1]: inactive | Potency [2]: inactive

Cc1[nH]c2ccccc2c1CC(=O)N[C@@H](Cc1ccccc1)C(=O)N(C)c1ccccc1
Potency [1]: inactive | Potency [2]: inactive

CCC(C)C1NC(=O)C2CCCN2C(=O)C(CC(O)CO)OC(=O)CCNC(=O)C(C)N(C)C(=O)C(C(C)C)N(C)C1=O (configuration not stated) (cyclo([X13]PI[NMeV][NMeA][βAla]); configuration not given here)
Potency [1]: inactive | Potency [2]: inactive

COc1ccc(/C=C/C(=O)O[C@@H]2[C@@H](O)[C@@H](O)[C@H](O[C@H]3[C@@H]4C=CO[C@@H](O[C@@H]5O[C@H](CO)[C@@H](O)[C@H](O)[C@H]5O)[C@@H]4[C@@]4(CO)O[C@@H]34)O[C@H]2C)cc1
Potency [1]: inactive | Potency [2]: inactive

C[C@H]1CC(=O)C2=C(C1)C(O)C(O)[C@@]1(O)[C@H]2C(=O)c2cccc(O)c2[C@@H]1O (some centres not stated)
Potency [1]: inactive | Potency [2]: inactive
